Experimental data from the supplement of paper PMC11417369.
± gives the standard deviation of the averaged measurements. Over roughly 25,000 sequences, “ln(normalized median fluorescence intensity)” has its median near 10; the highest 2% begin near 12. What follows is part of a selection rich in the highest values, with near analogues and random picks from the rest.

System: PfAP2-G AP2 domain (GST-tagged)
Assay: gcPBM binding intensity (ln(normalized median fluorescence intensity)); higher = stronger DNA binding
Procedure, shortened: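 Probes on an Agilent 4 × 180k array were primer-extended, double-stranded and 36 bp long, taken from intergenic genomic regions, with negative controls added. GST-tagged P. falciparum DNA-binding domains from E. coli, about 25 μg on average, were applied to the array for 1 h in 1× PBS containing 1% milk, 0.2 mg/ml BSA, 0.5% salmon testes DNA and 0.03% Triton X-100. Binding intensity, obtained after Alexa488 anti-GST antibody detection and a 488 nm scan, is the highest Masliner-normalised natural-log median intensity across replicate spots of either probe orientation.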

| Sequence | gcPBM binding intensity (ln) |
| --- | --- |
| TATATTTTATATTGGTGTACAATTTTTTTTTTTTTT [XGTACX_site4291] | 11.4 ± 0.91 |
| ATTTTGATAACCGTACGTACATATATATATATATAT [XGTACX_site6605] | 11.8 ± 0.85 |
| TATATACACATATATAAACACACAAAAAAAAAAAAA [CACACA_site8626] | 9.89 ± 0.48 |
| ATATATATATATTTATGTACATATACATAATGTATA [XGTACX_site6387] | 11.2 ± 0.76 |
| ATATAGAACACCTGTGCATGCAAGTGCTAAAAAATT [TGCATGCA_site213] | 10.2 ± 0.2 |
| AAAAATTCATTTTTATGTACGTACAAATTCTTCGTT [XGTACX_site2471] | 11.8 ± 0.87 |
| TTTATACACAAAAAATGTACATATATATAATGAATT [XGTACX_site1195] | 11.2 ± 0.72 |
| ATATATATATATATATGTACACATATATGTGTTTGT [XGTACX_site62] | 11.4 ± 0.88 |
| TTTTTTTTTTTTTTATGTACATATATATATTTTATT [XGTACX_site6915] | 11.2 ± 0.98 |
| ACACATACAACGTGGTGTACAAATAATTATAATCAA [XGTACX_site2287] | 11.1 ± 0.4 |
| TTTTGTTGTTGTTGTTGTACATAAATAATAAAATAT [XGTACX_site8681] | 11.3 ± 0.95 |
| GTATTATAAAAAGGAAGTACATATATACATATTATA [XGTACX_site1271] | 11.3 ± 0.75 |
| AAAAAAAAATAAAAAAGTACAGGTAAATATATATAT [XGTACX_site5812] | 11.5 ± 1.2 |
| AAACTAACTCTAACATGTACATATATATATATATAT [XGTACX_site6949] | 11.1 ± 0.66 |
| ATACATATATACATACGTACTTATATACATATGTGC [XGTACX_site5268] | 10.9 ± 0.42 |
| CAAAAGTAAGCACGCACACACAACATGAAATAAACT [CACACA_site6223] | 10.29 ± 0.078 |
| TATGTATTCATATGTTGTACATTATATATAATAAGT [XGTACX_site6589] | 11.2 ± 0.79 |
| GTTAAGAATATATAATGTACTTATTTTAATATAGTA [XGTACX_site6088] | 11.1 ± 0.84 |
| TTTTTTTTCTCACAAAAAATAATTAACAAAAAGGAA [XGTACX_negctrl_site154] | 10.2 ± 0.32 |
| ATTTAAATACAAAATTGTACTTTTCTATATTTAACA [XGTACX_site6146] | 11.3 ± 0.64 |
| TACACAGACGGACACACACACACACTAGAAAAAAAA [CACACA_site4435] | 11.7 ± 1.2 |
| TTTTTTTTTTTTTTGTGTACATATAATGCACATTAT [XGTACX_site6505] | 11.4 ± 1 |
| TTTCCTTATTAAAACACACAAATACATTATTTAATC [CACACA_site7080] | 9.875 ± 0.035 |

| Sequence | gcPBM binding intensity (ln) |
| --- | --- |
| AGTAAATATATTATATGTACGTATCATAAAATATAT [XGTACX_site1567] | 11.6 ± 0.86 |
| GATATATATATTCACACACACATGGAAATATATATA [CACACA_site382] | 9.88 ± 0.028 |
| ACTTTCAAGGATGTACGTACATATGTATTTTATAAC [XGTACX_site6714] | 11.7 ± 0.91 |
| TTTTCAATATATATTTGTACTTTATTTTATGATATT [GTGCAC_negctrl_site732] | 11.2 ± 0.75 |
| TATATATAAGAAAAAAGTACAGATATATATATATTC [XGTACX_site4788] | 11.6 ± 1.1 |
| ATAAAATAATTAATGGGTACATAATTAAATAAAGAG [XGTACX_site3309] | 11.3 ± 0.66 |
| ATATATATGGTCATTTGTACATATCGTGAGAGCTGC [XGTACX_site4117] | 11 ± 0.49 |
| CAGGGCAGGGGGAAGGGTACACATAAAAGAAAATAA [XGTACX_site172] | 11.7 ± 1.1 |
| ATTCCAAAAAAATCAAGTACTAATTTATTATATTAC [XGTACX_site3920] | 10.9 ± 0.49 |
| ACTATTATTAAAAATTGTACTTTCTATAAATTTTTT [XGTACX_site7825] | 11.1 ± 0.62 |
| ATGTGTTGGGAAAAGGCATGCACTTTTTTTTTTTTT [TGCATGCA_site707] | 10.2 ± 0.11 |
| ATAAAAAAATAAATAACACACAAAATTACACGAAAA [CACACA_site3620] | 10.01 ± 0.049 |
| AATAAAAATAATGAATGTACATATATATATACAATA [XGTACX_site3342] | 10.9 ± 0.4 |
| GGGGGGAGGGTGAATACACACGTAATAATCATAAAC [CACACA_site8502] | 11.6 ± 0.79 |
| GAATACACCACGCACACACACTTGAGAAAAAATAAA [CACACA_site7747] | 10.6 ± 0.56 |
| CTTCCTATATTTTACTGTACTTTTTTTTTTTTTTTT [XGTACX_site4016] | 11.7 ± 0.98 |
| TTATTTTTTTTTTTTTGTACACAATTTGACACATTA [XGTACX_site7983] | 11.5 ± 0.91 |
| TGTGTTAATATATGAAGTACACAATACACACTAATT [XGTACX_site5469] | 11.4 ± 0.73 |
| AATGAATATTAAAGGAGTACACATAATAAGTAAGAA [XGTACX_site7354] | 11.7 ± 0.99 |
| AAATAATTAAAAAAAAGTACACATGTGACTACATAT [XGTACX_site8767] | 11.4 ± 0.71 |
| TGAAAAATAAATAAATGTACATATATATATATATAC [XGTACX_site7310] | 10.9 ± 0.49 |
| AAATAAAGAAATATATGTACATATATATATATATAT [XGTACX_site5131] | 11.3 ± 0.43 |
